{
  "source": "the supplement of paper PMC12494721",
  "note": "Where a name gives a salt, the structure may show the parent alone. Unmarked numbers belong to inactive results.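 Rule for the calls: for the amine columns active = adjusted P below 0.05 in both replicates with a change the same way and a mean fold change under 0.8 or over 1.25; inactive = the rest.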",
  "data": [
    {"system": "Escherichia coli IAI1", "test": "fold change of Cadaverine concentration vs plate DMSO controls (fold change (ratio)); higher = more amine produced, active = hit call of the paper (significant change in both replicates, either direction)", "conditions": "incubation time: 27 h, anaerobic, 37 °C", "in_short": "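Extracts of whole anaerobic mGAM cultures were analysed for amines by LC–triple-quadrupole MS with dynamic MRM and external calibration curves, with drift corrected within batch. Four gut strains were grown at 37 °C for 27 h in 80 µL wells with compounds at 20 µM final, sweeteners at 50 µM final. Each value expresses fold change over plate DMSO controls. The average of 2 biological replicates is shown.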", "values": [
      {"smiles": "CCCCCCC[N+](CC)(CC)CCCCc1ccc(Cl)cc1", "note": "[Clofilium tosylate] (20 µM)", "fold change of Cadaverine concentration": 0.947},
      {"smiles": "N=C(N)NCC1COC2(CCCCC2)O1", "note": "(centres undefined) [Guanadrel sulfate] (20 µM)", "fold change of Cadaverine concentration": 0.99},
      {"smiles": "CCCC(CCC)C(=O)O[C@H]1C[C@H]2CC[C@@H](C1)[N+]2(C)C", "note": "[Anisotropine Methylbromide] (20 µM)", "fold change of Cadaverine concentration": 0.948},
      {"smiles": "COc1ccc2c(c1)c(CC(=O)OCC(=O)O)c(C)n2C(=O)c1ccc(Cl)cc1", "note": "[Acemetacin] (20 µM)", "fold change of Cadaverine concentration": 0.959},
      {"smiles": "CN1CCCN=C1/C=C/c1cccc(O)c1", "note": "[Oxantel pamoate] (20 µM)", "fold change of Cadaverine concentration": 1.01},
      {"smiles": "COc1c(O[C@@H]2O[C@H](CO)[C@@H](O)[C@H](O)[C@H]2O)cc2c(c1OC)-c1ccc(SC)c(=O)cc1[C@@H](NC(C)=O)CC2", "note": "[Thiocolchicoside] (20 µM)", "fold change of Cadaverine concentration": 1},
      {"smiles": "Cc1c(Nc2ncccc2C(=O)O)cccc1C(F)(F)F", "note": "[Flunixin meglumine] (20 µM)", "fold change of Cadaverine concentration": 1.01},
      {"smiles": "C#C[C@]1(OC(C)=O)CC[C@H]2[C@@H]3CCC4=CC(=NO)CC[C@@H]4[C@H]3CC[C@@]21CC", "note": "(mixture of isomers) [Norgestimate] (20 µM)", "fold change of Cadaverine concentration": 1.02},
      {"smiles": "CC12CC3CC(C)(C1)CC(N)(C3)C2", "note": "[Memantine hydrochloride] (20 µM)", "fold change of Cadaverine concentration": 0.995},
      {"smiles": "CC(CCc1ccccc1)NCC(O)c1ccc(O)c(C(N)=O)c1", "note": "(centres undefined) [Labetalol hydrochloride] (20 µM)", "fold change of Cadaverine concentration": 0.923},
      {"smiles": "CCCCc1oc2ccc(NS(C)(=O)=O)cc2c1C(=O)c1ccc(OCCCN(CCCC)CCCC)cc1", "note": "[Dronedarone hydrochloride] (20 µM)", "fold change of Cadaverine concentration": 0.996},
      {"smiles": "CCN1CCCC(OC(=O)C(c2ccccc2)c2ccccc2)C1", "note": "(centres undefined) [Piperidolate hydrochloride] (20 µM)", "fold change of Cadaverine concentration": 1.02},
      {"smiles": "C[C@]1(Cn2ccnn2)[C@H](C(=O)O)N2C(=O)C[C@H]2S1(=O)=O", "note": "[Tazobactam] (20 µM)", "fold change of Cadaverine concentration": 0.989},
      {"smiles": "O=C(CCCN1CCN(c2ccccn2)CC1)c1ccc(F)cc1", "note": "[Azaperone] (20 µM)", "fold change of Cadaverine concentration": 0.84},
      {"smiles": "CC(=O)Nc1c(I)c(NC(C)=O)c(I)c(C(=O)O)c1I", "note": "[Diatrizoic acid dihydrate] (20 µM)", "fold change of Cadaverine concentration": 1.01},
      {"smiles": "CN[C@@H]1[C@@H](O)[C@@H](O[C@@H]2[C@@H](O)[C@H](O[C@H]3OC(CN)=CC[C@H]3N)[C@@H](N)C[C@H]2N)OC[C@]1(C)O", "note": "[Sisomicin sulfate] (20 µM)", "fold change of Cadaverine concentration": 0.996},
      {"smiles": "CC(CN(C)C)C(C)(O)Cc1ccc(Cl)cc1", "note": "(centres undefined) [Clobutinol hydrochloride] (20 µM)", "fold change of Cadaverine concentration": 0.965},
      {"smiles": "CC(=O)[C@H]1CC[C@H]2[C@@H]3C[C@H](C)C4=CC(=O)CC[C@]4(C)[C@H]3[C@@H](O)C[C@]12C", "note": "[Medrysone] (20 µM)", "fold change of Cadaverine concentration": 1.02},
      {"smiles": "CC(C(=O)O)c1ccc(-c2ccccc2)c(F)c1", "note": "(centres undefined) [Flurbiprofen] (20 µM)", "fold change of Cadaverine concentration": 1},
      {"smiles": "CCOC(=O)/C=C(C)/C=C/C=C(C)/C=C/c1c(C)cc(OC)c(C)c1C", "note": "[Etretinate] (20 µM)", "fold change of Cadaverine concentration": 1},
      {"smiles": "c1ccc2c(CC3=NCCN3)cccc2c1", "note": "[Naphazoline hydrochloride] (20 µM)", "fold change of Cadaverine concentration": 0.96},
      {"smiles": "CCCCC(=O)N(Cc1ccc(-c2ccccc2-c2nnn[nH]2)cc1)[C@H](C(=O)O)C(C)C", "note": "[Valsartan] (20 µM)", "fold change of Cadaverine concentration": 0.941},
      {"smiles": "COc1ccccc1O", "note": "[Guaiacol] (20 µM)", "fold change of Cadaverine concentration": 1.02},
      {"smiles": "OC[C@H]1O[C@@H](O[C@@H]2[C@@H](CO)OC(O)(CO)[C@H]2O)[C@H](O)[C@@H](O)[C@H]1O", "note": "(mixture of isomers) [Lactulose] (50 µM)", "fold change of Cadaverine concentration": 1.05},
      {"smiles": "CC(C)COC(=O)OCN1C(=O)CN(CCN2CC(=O)N(COC(=O)OCC(C)C)C(=O)C2)CC1=O", "note": "[Sobuzoxane] (20 µM)", "fold change of Cadaverine concentration": 0.988},
      {"smiles": "NS(=O)(=O)c1cc2c(cc1C(F)(F)F)NC(Cc1ccccc1)NS2(=O)=O", "note": "(centres undefined) [Bendroflumethiazide] (20 µM)", "fold change of Cadaverine concentration": 0.959},
      {"smiles": "CCOC(=O)[C@H](CCc1ccccc1)N[C@H]1CCc2ccccc2N(CC(=O)O)C1=O", "note": "[Benazepril hydrochloride] (20 µM)", "fold change of Cadaverine concentration": 0.989},
      {"smiles": "CC(=O)Oc1cc(C(C)C)c(OCCN(C)C)cc1C", "note": "[Moxisylyte hydrochoride] (20 µM)", "fold change of Cadaverine concentration": 0.986},
      {"smiles": "O=C1c2c(O)ccc(O)c2C(=O)c2c(NCCNCCO)ccc(NCCNCCO)c21", "note": "[Mitoxantrone dihydrochloride] (20 µM)", "fold change of Cadaverine concentration": 0.988},
      {"smiles": "Nc1cccc2c1C(=O)N(C1CCC(=O)NC1=O)C2=O", "note": "(centres undefined) [Pomalidomide] (20 µM)", "fold change of Cadaverine concentration": 0.954},
      {"smiles": "CCCCOc1ccc(C(=O)CCN2CCCCC2)cc1", "note": "[Dyclonine hydrochloride] (20 µM)", "fold change of Cadaverine concentration": 0.995},
      {"smiles": "OCC(O)CN1CCN(c2ccccc2)CC1", "note": "(centres undefined) [Dropropizine] (20 µM)", "fold change of Cadaverine concentration": 1.04},
      {"smiles": "CN(C)CCC(c1ccc(Cl)cc1)c1ccccn1", "note": "(centres undefined) [Chlorpheniramine maleate] (20 µM)", "fold change of Cadaverine concentration": "1.43 (active)"},
      {"smiles": "CNCC(O)c1ccc(OC(=O)C(C)(C)C)c(OC(=O)C(C)(C)C)c1", "note": "(centres undefined) [Dipivefrin hydrochloride] (20 µM)", "fold change of Cadaverine concentration": 0.995},
      {"smiles": "CC(=O)O[C@H]1C[C@@]2(C)[C@@H](C[C@@H](O)[C@H]3[C@@]4(C)CC[C@@H](O)[C@@H](C)[C@@H]4CC[C@@]32C)/C1=C(\\CCC=C(C)C)C(=O)O", "note": "[Fusidic acid sodium salt] (20 µM)", "fold change of Cadaverine concentration": 1},
      {"smiles": "CCOc1ccccc1OCC1CNCCO1", "note": "(centres undefined) [Viloxazine hydrochloride] (20 µM)", "fold change of Cadaverine concentration": 0.971},
      {"smiles": "OC[C@H]1O[C@@H](O[C@H]2[C@H](O)[C@@H](O)[C@H](O)O[C@@H]2CO)[C@H](O)[C@@H](O)[C@H]1O", "note": "[Lactose] (50 µM)", "fold change of Cadaverine concentration": 0.984},
      {"smiles": "CCC(=O)c1ccc(O)cc1", "note": "[Paroxypropione] (20 µM)", "fold change of Cadaverine concentration": 1.01},
      {"smiles": "CCOc1ccc2ccccc2c1C(=O)N[C@@H]1C(=O)N2[C@@H]1SC(C)(C)[C@@H]2C(=O)O", "note": "[Nafcillin sodium salt monohydrate] (20 µM)", "fold change of Cadaverine concentration": 1.02}
    ]}
  ]
}
